Compound activity as filed in PubChem BioAssay.
Lassa entry inh – Lassa virus entry inhibition; AID 540256; 300,000 compounds, 1.2% hits; Potency, µM (doses to about 37.9 µM), for inactives: at the top dose activity change, negative = inhibition, most hits filed as inhibitors; Lassa virus pseudotype entry inhibition, cell reporter; calls by dose curve; tested in HEK293 cells; further: potency means the concentration at half of the fitted maximal effect; nearly all actives have a fitted effect of over 50% in size
FMDV antiviral – blocks foot and mouth disease virus. FMDV antiviral cell-based qHTS. Potency, µM (series often up to 57.9 µM), inactives show at the highest dose activity change, negative = inhibition, most hits filed as inhibitors. 410,000 compounds, 1.2% hits. AID 1159524; calls by dose curve; tested in HEK293T cells; further: read-out not given here; potency means the concentration at half of the fitted maximal effect; nearly all actives have a fitted effect of over 45% in size
MARV entry inh – inhibitors of Marburg virus binding or cell entry; Potency, µM (titrated, usually from 37.8 µM), for inactives: top-dose activity change, negative = inhibition, most hits filed as inhibitors; Marburg virus pseudotyped entry inhibition, cell reporter; 300,000 compounds, 1.8% hits; calls by dose curve; tested in HEK293 cells; further: potency means the concentration at half of the fitted maximal effect
Giardia FBPA inh – inhibitors of Giardia lamblia fructose-1,6-bisphosphate aldolase; A8B2U2; purified Giardia FBPA; Potency, µM (top dose mostly 59.6 µM), for inactives: at the top dose activity, negative = inhibition, usual class: inhibitors; 290,000 compounds, 0.71% hits; AID 2451; further: potency means the concentration at half of the fitted maximal effect; nearly all actives have a fitted effect of over 55% in size
Target sequence (A8B2U2 whole entry, looked up): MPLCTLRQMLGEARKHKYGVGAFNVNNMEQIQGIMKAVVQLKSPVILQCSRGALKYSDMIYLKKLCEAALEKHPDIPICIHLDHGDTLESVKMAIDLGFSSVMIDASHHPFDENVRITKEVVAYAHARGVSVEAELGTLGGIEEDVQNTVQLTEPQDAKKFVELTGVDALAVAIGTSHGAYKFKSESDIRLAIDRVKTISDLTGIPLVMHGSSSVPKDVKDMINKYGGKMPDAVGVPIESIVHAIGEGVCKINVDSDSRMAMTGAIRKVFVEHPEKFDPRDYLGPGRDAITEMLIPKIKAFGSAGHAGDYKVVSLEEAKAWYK
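Giardia FBPA (40 nM reagent) was preincubated 10 min at RT with compound (up to 57.5 uM final), then substrate plus GAPDH/TPI/NAD/arsenate coupling system with diaphorase/resazurin was added; resorufin fluorescence (525/598 nm) was read after 20 min.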
HCV inh – inhibitors of hepatitis C virus infection; Huh7.5.1 HCVcc-Cre infection, luciferase reporter, 44 h; 340,000 compounds, 3.4% hits; Potency, µM (doses to about 41.8 µM), for the others: at the top dose activity change, negative = inhibition, usual class: inhibitors; further: potency means the concentration at half of the fitted maximal effect
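1,000 cells/well; 4 h culture; + compound; + HCVcc-Cre (~0.5 moi); 44 h; luciferase substrate, RT 15 min; read 15 sec.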
HCMV inh – human cytomegalovirus inhibition | 410,000 compounds, 4.5% hits | HFF cells, HCMV-luciferase reporter, 72 h; stronger effect = lower value | activity change, negative = inhibition, % at 57.5 µM; in the data active means activity change below about -60%; inconclusive means no clear call, values can overlap the other calls; inactive means above about -39%
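Human foreskin fibroblasts infected with luciferase-reporter HCMV at MOI 1 PFU/cell, compounds at two doses. Luciferase measured 72 h post infection; normalized to buffer-only basal and Salinomycin (10uM) controls.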
* hit, by the source's call; ? = inconclusive; nt = not tested or not shown; [ ] = another dose, or the depositor's remark. Rows were chosen to be rich in hits. Some 8.3% of all compounds tested hit in one or more screens of this group. Unless noted, the call rests on the fitted dose curve; in most records, active means well fitted curve in the direction sought with a large enough effect; inconclusive means small, poorly fitted or top-dose-only effect, or another doubt; inactive means no such curve, though single readings can be large; an effect the other way counts as inactive or inconclusive. On the % scale 0 is the no-effect control and ±100 the full control effect.

SMILES	Lassa entry inh	FMDV antiviral	MARV entry inh	Giardia FBPA inh	HCV inh	HCMV inh
Cc1ccc(-n2ncc(C(=O)NCc3ccco3)c2C2CCN(C(=O)OC(C)(C)C)CC2)c(C)c1	?	-20%	nt	nt	nt	-18
C[C@H](CO)N1C[C@H](C)[C@@H](CN(C)C(=O)Nc2ccccc2)OCc2cn(nn2)CCCC1=O	nt	nt	nt	nt	nt	-1
COc1ccc(C2c3ccc4ccccc4c3Oc3ncn(CCCO)c(=N)c32)cc1 (stereo unspecified)	11µM*	-28%	?	4%	-25%	38
O=c1oc2ccccc2c(N2CCCC2)c1CN1CCCC1	1%	nt	0%	2%	-28%	28
CCOC(=O)C(=O)C1=C(N2CCOCC2)/C(=C\c2cccc([N+](=O)[O-])c2)CC1	16%	-15%	21%	-10%	25%	-72*
O=C1N(Cc2cccc(Cl)c2)C[C@@H]2C[C@@H](c3cccc4cccnc34)N3CCC[C@@]123	-20%[46.1 µM]	-2%	?	3%	-29%	3
COc1cccc(CNc2ncnc3sc(C(=O)N4CC5CCC4C5)c(C)c23)c1OC (stereo unspecified)	nt	2%	nt	nt	nt	nt
COc1ccc(C2=NN(C(=O)COC(=O)c3ccc(S(C)(=O)=O)c([N+](=O)[O-])c3)C(c3ccco3)C2)cc1 (stereo unspecified)	?	25µM*	?	nt	?	42
CCOc1ccccc1NC(=O)NCc1ccc2c(c1)CCN2C(=O)c1ccccc1	?	0%	nt	nt	nt	-82*
CCNc1ccc(S(=O)(=O)N(C)C)cc1NCC(=O)Nc1ccccc1F	-12%	29%	-2%	-2%	?	20
CCOc1ccccc1NC(=O)c1ccccc1-c1nc(-c2ccccc2OC)no1	?	-11%	?	2%	11µM*	30
COc1ccc(CNc2nccs2)cc1OC	1%	-11%	3%	17%	-19%	8
c1ccc2c(c1)SCc1c-2[nH]c2ccccc12	nt	nt	nt	-1%	nt	nt
CC(=O)Nc1ccc(CC(=O)NCCC(c2ccccc2)c2ccccc2)cc1	0.89µM*	0%	?	-4%	?	-20
Cc1cccc(-n2c(/C=C/c3cccc4ccccc34)nc3ccccc3c2=O)c1	16%[46.1 µM]	?	nt	nt	nt	?
NC(=O)C(c1ccc(F)cc1)c1ccc(C(=O)c2ccccc2)cc1 (stereo unspecified)	nt	?	nt	9%	8%	?
CCc1ccc(OCC(=O)N(Cc2ccc(OC)cc2)C2CCS(=O)(=O)C2)cc1 (stereo unspecified)	-7%[46.1 µM]	-5%	nt	nt	nt	-15
O=C(NCc1ccccc1)c1c(Cl)nc(Cl)c(Cl)c1Cl	-26%	-14%	?	-2%	13µM*	-84*
CNC(=O)c1ccc(NC(=O)c2cc(S(=O)(=O)N(C)C)ccc2N2CCCC2)cc1	nt	-22%	nt	nt	4%	-100*
COc1ccc(/C=C/C(=O)c2ccc(C(=O)/C=C/c3ccc(OC)c(OC)c3)cc2)cc1OC	nt	?	nt	7%	4.5µM*	-76*
Cc1ccc(-n2ncc3c(NCCC4=CCCCC4)ncnc32)cc1C	?	11%	nt	nt	nt	-4
O=C(CC1(O)C(=O)Nc2cc(Cl)cc(Cl)c21)c1ccncc1 (stereo unspecified)	?	-30%	?	3%	11µM*	39
COc1ccc(CN([C@H](CO)CC(C)C)S(=O)(=O)N(Cc2ccccc2)[C@H](CO)CC(C)C)cc1	nt	?	nt	nt	?	-89*
COc1cc(NC(=S)NC(=O)c2ccccc2C)ccc1NC(=O)c1cccs1	0%	-12%	-17%	11%	2µM*	-1
O=C(c1ccco1)N1CCN(C(=O)c2cc3sccc3n2Cc2ccccc2)CC1	?	-28%	-6%	8%	-27%	-71*
SMILES	Lassa entry inh	FMDV antiviral	MARV entry inh	Giardia FBPA inh	HCV inh	HCMV inh
CCOC(=O)C1=C(N)Oc2ccc(Br)cc2[C@@H]1[C@@H](C#N)C(=O)OCC	nt	-8%	nt	-17%	nt	nt
COc1ccc(-c2c[n+]3c4n2CCCCC4=C(c2ccc(Br)cc2)C3)cc1	-85%	-7%	?	-15%	?	-100*
CCOC(=O)c1c(C)[nH]c(C(=O)CSc2nnc(-c3ccncc3)n2CC)c1C	-9%	nt	-1%	-16%	?	-30
COc1ccc(NC(=O)C(OC)c2ccccc2)cc1Cl (stereo unspecified)	-14%	8%	?	0%	14%	-19
COc1cc(C2NC(=O)NC(C)=C2C(=O)Nc2cc(C)cc(C)c2)ccc1O (stereo unspecified)	0%[46.1 µM]	4%	-10%[46.1 µM]	nt	nt	6
Cc1ccc(-n2[nH]c(=O)c(-c3ccccn3)c2C)cc1	?	7.1µM*	?	-25%	0%	?
Cc1cc(C(=O)N/N=C/c2ccc([N+](=O)[O-])o2)c(C)o1	nt	?	nt	-8%	?	-61*
CCOc1ccc(CC(=O)Nc2c(C(=O)c3ccc(C)cc3)oc3ccccc23)cc1OCC	14%[46.1 µM]	0%	?	nt	nt	-63*
CC1CN(C(=S)NC(=O)c2ccccc2)CC(C)O1 (stereo unspecified)	nt	6%	nt	nt	23%	14
CN(C)[C@@H]1CC[C@@]23CCCN2C(=O)CCC[C@H]3[C@H]1Cc1ccccc1	nt	nt	nt	nt	nt	2
COc1ccc(-c2sc3ccc(OC)cc3c2C#CCCO)cc1	nt	11%	nt	-3%	?	nt
Cc1cccc(N2CCN(C(=O)c3ccc(CS(=O)c4cccc(Cl)c4)o3)CC2)c1C (stereo unspecified)	?	?	nt	nt	nt	-87*
CCc1ccc(OCC(=O)N/N=C(\C)c2ccc3c(c2)OCCO3)cc1	?	6%	?	0%	-4%	-36
O=C(O)c1ccc(-n2c(/C=C\c3ccc(O)cc3)nc3ccccc3c2=O)cc1	-14%[46.1 µM]	-22%	nt	nt	nt	-14
COc1cc(CN2CCN(C(=O)c3cccc4ccccc34)CC2)cc(OC)c1OC	nt	-13%	nt	?	3%	15
O=C(O)c1ccc2c(c1)C(=O)N([C@H](Cc1ccc(C(F)(F)F)cc1)C(=O)O)C2=O	nt	nt	nt	14%	nt	nt
CCOC(=O)c1oc2ccc(Br)cc2c1NC(=O)CN1CCN(C)CC1	-9%	-20%	?	12%	10µM*	24
CN(C)Cc1c(C(=O)N/N=C/c2cccc(OCc3c(F)cccc3Cl)c2)nnn1-c1nonc1N	nt	?	nt	nt	?	-86*
CC(=O)Nc1ccc(CN(C)c2c(C)nc3ccc(C(=O)NC4CCN(Cc5ccccc5)CC4)cn23)cc1	nt	-18%	nt	nt	nt	-97*
C=CCn1c(SCc2ccc(C(=O)Nc3nccs3)cc2)nnc1-c1ccc(C)c(Cl)c1	11µM*	28µM*	?	-1%	8.9µM*	-94*
O=C(CCCn1c(=O)c2sccc2n(Cc2c(F)cccc2Cl)c1=O)NCc1ccccc1	4%[46.1 µM]	-20%	15%[46.1 µM]	nt	nt	4
